Measured values from paper PMC10812921, “Transcriptional Coactivator BOB1 (OBF1, OCA-B) Modulates the Specificity of DNA Recognition by the POU-Domain Factors OCT1 and OCT2 in a Monomeric Configuration”.

Experiments:
POU1 (OCT1 POU domain) = POU1 (OCT1 POU domain) (human, UniProt P14859 260-458); assay: EMSA-SELEX-seq; no BOB1; 20 mM Tris-HCl pH 7.6, 140 mM NaCl, 10% glycerol, 0.5 mM EDTA, 0.05% Triton X-100, 0.1 mg/mL BSA, 0.1 mg/mL poly(dI-dC), 5 mM DTT, room temperature, 20 min; high values mean tight binding; conditions: protein: recombinant; dsDNA, one strand shown
In short: (§1)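 Binding preference is the percentage of sequenced 8-mers matching a motif pattern. Tagged POU-domain proteins expressed in E. coli BL21 were purified under denaturing conditions and renatured. For binding, 30 ng protein met 300 ng of a PCR-amplified double-stranded random 35-nt library, with or without 28 ng coactivator protein, in 20 μL Tris–HCl pH 7.6 binding buffer for 20 min at RT. Complex bands were cut from native 6% PAGE, eluted and PCR-amplified over four rounds, then Illumina-sequenced.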

POU2 (OCT2 POU domain) = target: T1, POU2 (OCT2 POU domain) (human, UniProt P09086 175-386); assay: as above; conditions: protein: recombinant; dsDNA, one strand shown
T1 sequence: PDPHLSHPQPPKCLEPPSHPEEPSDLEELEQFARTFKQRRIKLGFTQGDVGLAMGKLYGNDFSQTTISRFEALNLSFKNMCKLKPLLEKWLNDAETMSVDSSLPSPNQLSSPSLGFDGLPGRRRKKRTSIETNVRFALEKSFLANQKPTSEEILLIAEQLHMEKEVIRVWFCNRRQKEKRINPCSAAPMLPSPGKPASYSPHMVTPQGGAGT
In short: as §1

[1] = target: POU1 (OCT1 POU domain);BOB1 (OBF1, OCA-B) (human;human, UniProt P14859;Q16633 260-458;1-256, |); assay: EMSA-SELEX-seq; with BOB1 (ternary complex band); 20 mM Tris-HCl pH 7.6, 140 mM NaCl, 10% glycerol, 0.5 mM EDTA, 0.05% Triton X-100, 0.1 mg/mL BSA, 0.1 mg/mL poly(dI-dC), 5 mM DTT, room temperature, 20 min; high values mean tight binding; conditions: protein: recombinant;recombinant; copies: 1;1; dsDNA, one strand shown
In short: as §1

[2] = target: T2, POU2 (OCT2 POU domain);BOB1 (OBF1, OCA-B) (human;human, UniProt P09086;Q16633 175-386;1-256, |); assay: as above; conditions: protein: recombinant;recombinant; copies: 1;1; dsDNA, one strand shown
T2 sequence 1: T1 sequence
T2 sequence 2: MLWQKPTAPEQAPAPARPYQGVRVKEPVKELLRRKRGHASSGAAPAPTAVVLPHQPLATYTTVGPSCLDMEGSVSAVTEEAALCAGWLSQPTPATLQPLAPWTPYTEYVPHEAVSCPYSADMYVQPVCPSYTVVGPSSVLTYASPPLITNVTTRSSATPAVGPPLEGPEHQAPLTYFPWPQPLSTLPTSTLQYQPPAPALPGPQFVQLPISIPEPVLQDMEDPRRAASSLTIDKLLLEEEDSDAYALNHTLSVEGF
In short: as §1

Sequence of POU1 (OCT1 POU domain) (P14859 260-458): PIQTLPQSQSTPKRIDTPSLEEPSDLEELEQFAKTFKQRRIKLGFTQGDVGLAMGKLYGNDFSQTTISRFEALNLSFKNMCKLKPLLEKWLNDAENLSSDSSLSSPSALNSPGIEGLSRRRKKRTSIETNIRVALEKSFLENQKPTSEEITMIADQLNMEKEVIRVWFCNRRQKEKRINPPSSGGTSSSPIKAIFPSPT

| Sequence | binding signal (POU1 (OCT1 POU domain)) | binding signal (POU2 (OCT2 POU domain)) | binding signal [1] | binding signal [2] |
| --- | --- | --- | --- | --- |
| AAAAAAAG | 0.0923 % of ANNNNAAN 8-mers | 0.0938 % of ANNNNAAN 8-mers | 0.111 % of ANNNNAAN 8-mers | 0.0842 % of ANNNNAAN 8-mers |
| AGTCTAAC | 0.021 % of ANNNNAAN 8-mers | 0.0207 % of ANNNNAAN 8-mers | 0.0199 % of ANNNNAAN 8-mers | 0.0231 % of ANNNNAAN 8-mers |
| ATCCTAAC | 0.0172 % of ANNNNAAN 8-mers | 0.0299 % of ANNNNAAN 8-mers | 0.023 % of ANNNNAAN 8-mers | 0.0355 % of ANNNNAAN 8-mers |
| ATGGAAAC | 0.0805 % of ANNNNAAN 8-mers | 0.0616 % of ANNNNAAN 8-mers | 0.11 % of ANNNNAAN 8-mers | 0.066 % of ANNNNAAN 8-mers |
| ACATAAAT | 0.23 % of ANNNNAAN 8-mers | 0.251 % of ANNNNAAN 8-mers | 0.117 % of ANNNNAAN 8-mers | 0.177 % of ANNNNAAN 8-mers |
| AGCGCAAC | 0.0103 % of ANNNNAAN 8-mers | 0.0104 % of ANNNNAAN 8-mers | 0.0125 % of ANNNNAAN 8-mers | 0.0107 % of ANNNNAAN 8-mers |
| AGGATAAC | 0.0263 % of ANNNNAAN 8-mers | 0.0437 % of ANNNNAAN 8-mers | 0.0293 % of ANNNNAAN 8-mers | 0.0355 % of ANNNNAAN 8-mers |
| ATACCAAC | 0.0244 % of ANNNNAAN 8-mers | 0.0276 % of ANNNNAAN 8-mers | 0.0242 % of ANNNNAAN 8-mers | 0.0215 % of ANNNNAAN 8-mers |
| ATAGGAAT | 0.098 % of ANNNNAAN 8-mers | 0.132 % of ANNNNAAN 8-mers | 0.0898 % of ANNNNAAN 8-mers | 0.106 % of ANNNNAAN 8-mers |
| ATACCAAT | 0.0465 % of ANNNNAAN 8-mers | 0.0518 % of ANNNNAAN 8-mers | 0.0394 % of ANNNNAAN 8-mers | 0.0471 % of ANNNNAAN 8-mers |
| AGCACAAG | 0.0168 % of ANNNNAAN 8-mers | 0.0196 % of ANNNNAAN 8-mers | 0.0183 % of ANNNNAAN 8-mers | 0.0124 % of ANNNNAAN 8-mers |
| ATATAAAA | 0.103 % of ANNNNAAN 8-mers | 0.102 % of ANNNNAAN 8-mers | 0.101 % of ANNNNAAN 8-mers | 0.0702 % of ANNNNAAN 8-mers |
| AGAAAAAT | 0.0946 % of ANNNNAAN 8-mers | 0.0886 % of ANNNNAAN 8-mers | 0.0921 % of ANNNNAAN 8-mers | 0.09 % of ANNNNAAN 8-mers |
| AAGTTAAG | 0.0568 % of ANNNNAAN 8-mers | 0.0742 % of ANNNNAAN 8-mers | 0.0539 % of ANNNNAAN 8-mers | 0.0636 % of ANNNNAAN 8-mers |
| ACATTAAT | 0.165 % of ANNNNAAN 8-mers | 0.215 % of ANNNNAAN 8-mers | 0.0777 % of ANNNNAAN 8-mers | 0.102 % of ANNNNAAN 8-mers |
| AATGTAAT | 0.169 % of ANNNNAAN 8-mers | 0.181 % of ANNNNAAN 8-mers | 0.109 % of ANNNNAAN 8-mers | 0.137 % of ANNNNAAN 8-mers |

| Sequence | binding signal (POU1 (OCT1 POU domain)) | binding signal (POU2 (OCT2 POU domain)) | binding signal [1] | binding signal [2] |
| --- | --- | --- | --- | --- |
| AGCGAAAG | 0.0248 % of ANNNNAAN 8-mers | 0.0242 % of ANNNNAAN 8-mers | 0.0332 % of ANNNNAAN 8-mers | 0.0239 % of ANNNNAAN 8-mers |
| AAATTAAT | 0.415 % of ANNNNAAN 8-mers | 0.478 % of ANNNNAAN 8-mers | 0.244 % of ANNNNAAN 8-mers | 0.287 % of ANNNNAAN 8-mers |
| ACCACAAT | 0.0179 % of ANNNNAAN 8-mers | 0.0178 % of ANNNNAAN 8-mers | 0.0199 % of ANNNNAAN 8-mers | 0.0215 % of ANNNNAAN 8-mers |
| AGAGCAAT | 0.0355 % of ANNNNAAN 8-mers | 0.0443 % of ANNNNAAN 8-mers | 0.0332 % of ANNNNAAN 8-mers | 0.0363 % of ANNNNAAN 8-mers |
| ACTGGAAT | 0.074 % of ANNNNAAN 8-mers | 0.0765 % of ANNNNAAN 8-mers | 0.0558 % of ANNNNAAN 8-mers | 0.0817 % of ANNNNAAN 8-mers |
| ACCTGAAA | 0.0183 % of ANNNNAAN 8-mers | 0.0247 % of ANNNNAAN 8-mers | 0.0215 % of ANNNNAAN 8-mers | 0.019 % of ANNNNAAN 8-mers |
| ACCACAAA | 0.0141 % of ANNNNAAN 8-mers | 0.0196 % of ANNNNAAN 8-mers | 0.014 % of ANNNNAAN 8-mers | 0.0198 % of ANNNNAAN 8-mers |
| AAGCCAAA | 0.0305 % of ANNNNAAN 8-mers | 0.0414 % of ANNNNAAN 8-mers | 0.0464 % of ANNNNAAN 8-mers | 0.0256 % of ANNNNAAN 8-mers |
| AAGGAAAG | 0.0576 % of ANNNNAAN 8-mers | 0.0524 % of ANNNNAAN 8-mers | 0.0792 % of ANNNNAAN 8-mers | 0.0644 % of ANNNNAAN 8-mers |
| AAGTGAAA | 0.0721 % of ANNNNAAN 8-mers | 0.0587 % of ANNNNAAN 8-mers | 0.0788 % of ANNNNAAN 8-mers | 0.0627 % of ANNNNAAN 8-mers |
| AGTATAAT | 0.192 % of ANNNNAAN 8-mers | 0.289 % of ANNNNAAN 8-mers | 0.0866 % of ANNNNAAN 8-mers | 0.121 % of ANNNNAAN 8-mers |
| ACCCGAAT | 0.0233 % of ANNNNAAN 8-mers | 0.0386 % of ANNNNAAN 8-mers | 0.0219 % of ANNNNAAN 8-mers | 0.0248 % of ANNNNAAN 8-mers |
| ACTTTAAT | 0.0824 % of ANNNNAAN 8-mers | 0.103 % of ANNNNAAN 8-mers | 0.0558 % of ANNNNAAN 8-mers | 0.066 % of ANNNNAAN 8-mers |
| ACAGTAAC | 0.0149 % of ANNNNAAN 8-mers | 0.0242 % of ANNNNAAN 8-mers | 0.0148 % of ANNNNAAN 8-mers | 0.0149 % of ANNNNAAN 8-mers |
| ATGTAAAT | 3.45 % of ANNNNAAN 8-mers | 2.89 % of ANNNNAAN 8-mers | 2.3 % of ANNNNAAN 8-mers | 3.57 % of ANNNNAAN 8-mers |
| AGGACAAA | 0.045 % of ANNNNAAN 8-mers | 0.046 % of ANNNNAAN 8-mers | 0.0453 % of ANNNNAAN 8-mers | 0.0371 % of ANNNNAAN 8-mers |
